Assay outcomes from PubChem BioAssay.
FLuc modulator: qHTS profiling assay for firefly luciferase inhibitor/activator using purifed enzyme and Km concentrations of substrates (counterscreen for miR-21 project); actives 6.9% (n = 360,000); AID 588342, 2011; purified FLuc, Km substrates, luminescence inhibition; Potency, µM (highest dose often 57.5 µM), without a hit: top-dose activity change, negative = inhibition, actives largely listed as inhibitors;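 note: plate controls were vehicle for no effect and reference inhibitor for full effect; nearly all actives have a fitted effect of over 55% in size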
Target sequence (P08659 whole entry, looked up): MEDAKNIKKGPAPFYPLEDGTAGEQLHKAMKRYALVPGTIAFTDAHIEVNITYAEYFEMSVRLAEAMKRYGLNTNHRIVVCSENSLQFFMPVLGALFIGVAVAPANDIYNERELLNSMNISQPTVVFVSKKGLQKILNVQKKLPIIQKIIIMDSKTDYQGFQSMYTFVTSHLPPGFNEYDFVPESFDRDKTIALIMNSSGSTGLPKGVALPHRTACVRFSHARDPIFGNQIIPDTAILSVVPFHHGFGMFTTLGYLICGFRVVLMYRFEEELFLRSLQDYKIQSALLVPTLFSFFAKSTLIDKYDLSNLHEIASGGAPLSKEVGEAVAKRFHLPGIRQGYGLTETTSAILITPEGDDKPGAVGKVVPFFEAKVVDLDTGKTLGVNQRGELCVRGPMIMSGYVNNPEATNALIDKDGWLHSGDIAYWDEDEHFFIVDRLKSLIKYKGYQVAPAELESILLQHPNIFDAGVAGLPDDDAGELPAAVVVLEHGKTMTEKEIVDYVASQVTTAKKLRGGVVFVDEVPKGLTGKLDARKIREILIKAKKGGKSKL
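Purified P. pyralis luciferase (10nM final) with 10uM D-luciferin and 10uM ATP (Km levels) in 50mM Tris acetate pH 7.5, 10mM Mg acetate, 0.01% Tween-20, 0.05% BSA; qHTS 6-point titration, ~60 µM downward; luminescence read.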
p53 reactivator: qHTS assay for re-activators of p53 using a Luc reporter; actives 0.063% (n = 320,000); H1299 p53-A138V BP100-luciferase reporter, luminescence, 24 h; Potency, µM (series often up to 92.2 µM), inactives show at the highest dose activity change, positive = activation, most hits filed as activators; AID 504706, 2011; note: % of control where 0% means no effect; nearly all actives have a fitted effect of over 45% in size
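p53-null H1299 cells stably carrying temperature-sensitive p53-A138V and a BP100-luciferase reporter were pinned with compounds (4-point, 1:5 series) and held 24 hrs at 37 deg C. Luminescence was read 10 min after detection reagent.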
SMN2 splice up: qHTS Assay for Enhancers of SMN2 Splice Variant Expression. AID 1458, 2008. HEK293 SMN2-luciferase splicing reporter, luminescence, 30-36 h. actives 2.8% (n = 210,000). Potency, µM (highest dose often 46.1 µM), for inactives: at the highest dose activity change, positive = activation, hits mostly activators; note: % of control where 0% means no effect; nearly all actives have a fitted effect of over 55% in size
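HEK293 cells carry an SMN2 minigene-luciferase reporter in which exon 7 inclusion puts luciferase in frame. Cells were seeded at 2000 cells/well, attached for 10-12 hours, then exposed to compounds for 30-36 hours at 37C before ONE-Glo luminescence.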
Rab9 promoter act: qHTS Assay for Rab9 Promoter Activators. Huh7 Rab9 promoter-luciferase reporter, luminescence, 24 h. Potency, µM (highest dose often 9.22 µM), for inactives: top-dose activation, negative = inhibition, actives largely listed as activators. actives 2.8% (n = 320,000). AID 485297, 2010; note: % of control where 0% means no effect; nearly all actives have a fitted effect of over 60% in size
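Huh7 cells stably carrying a Rab9 promoter-luciferase reporter, 1500 cells per well in OP-MEM I with 10% FBS, treated with compound 24 hours at 37C. Luciferase activity read by luminescence after 10 minutes with Amplite reagent.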
NPC1 prom act: qHTS Assay for NPC1 Promoter Activators; actives 2.4% (n = 320,000); Potency, µM (doses to about 9.22 µM), for the others: at the top dose activation, usual class: activators; Huh7 NPC1 promoter luciferase reporter, 24 h; AID 485313, 2010; note: % of control where 0% means no effect; nearly all actives have a fitted effect of over 60% in size
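Compounds in DMSO were transferred onto Huh7 NPC1-luciferase reporter cells pre-incubated 2 h; after 24 h at 37 °C, Amplite reagent was dispensed and luminescence recorded 10 min later.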
ELG1 genotox: qHTS screen for small molecules that induce genotoxicity in human embryonic kidney (HEK293T) cells expressing luciferase-tagged ELG1; HEK293T ELG1-luciferase reporter, luminescence, 16 h; Potency, µM (highest dose often 46 µM), for inactives: at the highest dose activity change, positive = activation, hits mostly activators; actives 1.3% (n = 330,000); AID 504466, 2011; note: % of control where 0% means no effect; nearly all actives have a fitted effect of over 60% in size
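Quantitative HTS format in 1536-well plates. HEK293T ELG1-luciferase reporter cells receive test compound and are incubated 16 hr at 37 °C, 5% CO2; ONE-Glo added, 30 min room temperature, then luminescence read.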
The depositor's hits bear a star; ? = inconclusive; / = no result given; [ ] = dose if it differs, or a comment. This is a sample that favours compounds with a hit; in the whole collection about 7.3% have one here. Calls come from the whole dose curve; as a rule, active = well fitted curve in the direction sought with a large enough effect; inconclusive = small, poorly fitted or top-dose-only effect, or another doubt; inactive = no such curve, though single readings can be large; an effect the other way counts as inactive or inconclusive. Potency is the fitted concentration of half-maximal effect.

SMILES	FLuc modulator	p53 reactivator	SMN2 splice up	Rab9 promoter act	NPC1 prom act	ELG1 genotox
Cc1cc(C)c(C(=O)Cn2nc(C(=O)O)c3ccccc3c2=O)cc1C	6µM*	3%	/	11%	-6%	0%
Cc1ccc(-c2c(C)sc(=NC(=O)c3ccco3)n2C)cc1	0.95µM*	?	?	2.5µM*	1.6µM*	17%
Fc1ccc(CSc2nnc(-c3ccncc3)o2)cc1	-2%	-3%	-30%	2%	14%	-21%
CCN(CC)S(=O)(=O)c1cc(NC(=O)c2ccc(Br)s2)ccc1C	12µM*	-1%	-12%	1%	20%	5%
CCS(=O)(=O)N1CCCC(c2nc(-c3cccc(OC)c3)no2)C1 (stereo not drawn)	?	?	?	?	29%	15µM*
COc1ccc2c(c1)O[C@@H](c1ccc3c(c1)OCO3)[C@H](OC(=O)NS(=O)(=O)c1ccc(C)cc1)C2=O	/	/	12%	/	/	/
NC(=O)c1c(NC(=O)c2cnccn2)sc2c1CCCC2	2.7µM*	11%	?	2µM*	?	?
CCN(CC)CCCNC(=O)C1CCN(S(C)(=O)=O)CC1	0%	/	/	/	/	/
CC(=O)NC1C(=O)N(CCN2CCOCC2)c2ccc(C)cc21 (stereo not drawn)	21µM*	3%	/	11%	-8%	-1%
CCc1ccc(NCc2cc3cc4c(cc3n(CC(=O)Nc3ccccc3C)c2=O)OCCO4)cc1	-7%	/	/	/	/	/
CCN(C(=O)c1ccccc1F)c1nc(-c2ccc(OC)cc2)cs1	8.5µM*	9%	/	2µM*	3.2µM*	?
CN(C)CCCN(C(=O)c1cccs1)c1nc(-c2ccccc2)cs1	-1%	2%	7.9µM*	-1%	-5%	?
COc1cccc(OCc2nc3ccccc3n2C)c1	11µM*	/	16µM*	/	/	/
S=C(c1ccc(-c2ccc(Br)cc2)o1)N1CCCCC1	?	-1%	/	-1%	-5%	0%
Cc1cc(C)c(S(=O)(=O)Nc2ccc(-c3cn4ccccc4n3)cc2)c(C)c1	?	-4%	11%	3%	-2%	-5%
CCOc1cccc(C=Nc2cc(C)cc(C)c2O)c1O	27µM*	?	14%	9%	3%	3%
O=C(OCC(=O)N1CCc2ccccc2C1)c1cccs1	11µM*	30%	28%	-4%	-2%	-1%
Cc1ccc(CNS(=O)(=O)c2cnc(N)nc2)cc1	-1%	/	/	/	/	/
Oc1c(C(c2ccccc2Cl)N2CCC(O)CC2)sc2nc(-c3ccco3)nn12 (stereo not drawn)	-16%	/	/	/	/	/
Oc1nc(Nc2cccc(Cl)c2)sc1/C=C1\C=Nc2ccccc21	?	7%	/	8%	8%	-4%
CCOC(=O)N/N=C/c1c(C)nn(-c2ccccc2Cl)c1Cl	9.5µM*	?	13µM*	?	?	?
Cc1ccc2[nH]c3c(c2c1)CCC3=O	-2%	0%	16%	0%	2%	?
O=C(Oc1ccc(/C=N/Nc2ccccc2)cc1)c1ccccc1	?	3%	-17%	7%	20%	?
CCCCOc1ccc(-c2nc(=S)[nH][nH]2)cc1	?	7%	10µM*	?	26%	30%
COc1ccc(/C(N)=N/OC(=O)c2cccc([N+](=O)[O-])c2C)cc1	17µM*	4%	27%	26%	20%	?
SMILES	FLuc modulator	p53 reactivator	SMN2 splice up	Rab9 promoter act	NPC1 prom act	ELG1 genotox
Cc1ccc2nc(-c3ccc(NS(=O)(=O)c4c(C)n(C)c(=O)n(C)c4=O)cc3)sc2c1	1.9µM*	22%	/	2.8µM*	3.2µM*	15%
C=CCSc1nnc(-c2cc3c(s2)-c2ccccc2CC3)o1	12µM*	9%	?	?	0%	8%
Cc1ccc(C(=O)NCCc2csc(-c3cccnc3)n2)cc1	5.4µM*	8%	?	?	20%	?
CCCN1CCN(C(=O)c2cc3c(s2)-c2ccccc2OC3)CC1	7.6µM*	/	/	4µM*	?	15µM*
Cc1ccc(CNC(=O)c2ccc(NC(=O)c3nsc4ccccc34)cc2)cc1	6.7µM*	/	/	/	/	/
Cc1cccc(-c2cc(N)n(-c3ccccc3)n2)c1	4.3µM*	24%	11µM*	0.79µM*	1.3µM*	?
O=c1c2c3c(sc2nc(NCCOCCO)n1Cc1ccco1)CCCCC3	17µM*	-3%	/	-5%	?	-1%
CCCN(CCC)C(=O)Cn1c(=O)n(-c2cccc(OC)c2)c(=O)c2c3c(sc21)CCCC3	3%	/	-2%	/	/	/
S=c1[nH]cnc2sc(-c3ccccc3)cc12	11µM*	10%	/	?	17%	0%
Cc1cc(N/N=C/c2ccc(O)cc2)c2cccc(C)c2n1	?	-144%	/	6%	-1%	13%
CCNC(=S)Nc1sc2c(c1C#N)CCC(C)C2 (stereo not drawn)	?	7%	/	-5%	1%	5%
Cn1nccc1C(=O)Oc1cccc(/C=N/NC(=O)c2ccccc2O)c1	9.5µM*	19%	/	9%	-1%	?
CCOC(=O)c1cc(S(=O)(=O)N2CCN(c3ccc(F)cc3)CC2)[nH]n1	-6%	/	/	/	/	/
Cc1c(CC(=O)NCC(=O)O)c(=O)oc2cc3oc4c(c3cc12)CCCC4	15µM*	0%	/	-2%[1.84 µM]	-10%	-1%
Cc1cccc(NC(=O)c2n[nH]c([N+](=O)[O-])c2Br)c1C	3.8µM*	0%	10µM*	1µM*	0.79µM*	?
c1ccc(Oc2ccc3ccccc3n2)cc1	17µM*	9%	-5%	5%	17%	?
O=C(N/N=C/c1ccccc1)c1[nH]ncc1Br	11µM*	1%	?	3.2µM*	?	15µM*
CCOc1ccc(-c2nnc(SCC(=O)NC3CCCC3)nc2-c2ccc(OCC)c(OC)c2)cc1OC	-1%	/	/	/	/	/
Cc1ccc(NC(=O)c2ccccc2OCC(=O)Nc2ccccc2F)cc1S(=O)(=O)N(C)C	7.6µM*	2%	/	19%	8%	0%
CC(=O)Nc1ccc(NC(=O)c2oc3ccc4c(c3c2C)C(=O)CC(C)(C)O4)cc1	8.5µM*	/	/	/	/	/
CC(C)(C)c1ccc(C(=O)Nc2cc(-c3nc4ccccc4o3)ccc2Cl)cc1	0%	/	-4%	/	/	/
Cc1ccc(C(=O)OCC(=O)c2ccc(CC(=O)N3CCOCC3)s2)c(C)c1	17µM*	5%	/	-1%	1%	1%
